Among the data in PubChem BioAssay AID624330 (Southern Research Specialized Biocontainment Screening …, 2012) are inhibition values, retold here.

About 2,100 (0.62%) of roughly 340,000 compounds were called active. These entries were drawn from the full list. Potency and affinity values are given separately. A number with no mark means an inactive call.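 Rule for the calls: active = first-screen hits whose inhibition reached a set limit at any dose in the follow-up dose series; inconclusive = inhibition above the set first-screen limit but never retested; inactive = the rest.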

By inhibition is commonly meant the change of the read-out against control, counted positive when it falls.

For the assay, the target named is Rac GTPase-activating protein 1 (Homo sapiens) (UniProt Q9H0H5). The assay is described as follows: blockers of MgcRacGAP-driven Rac1 GTP hydrolysis – biochemical, ADP Hunter fluorescence, primary and confirmatory, confirmation (AID 624330).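 Note: fluorescence reports GDP produced by GAP-driven GTP hydrolysis.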 Conditions: MgcRacGAP-stimulated Rac1 GTP hydrolysis, at 30 µM, active compounds read high, GST-tagged Rac1 F28L mutant substrate.
Sequence of Rac GTPase-activating protein 1 (Homo sapiens) (Q9H0H5 whole entry, looked up): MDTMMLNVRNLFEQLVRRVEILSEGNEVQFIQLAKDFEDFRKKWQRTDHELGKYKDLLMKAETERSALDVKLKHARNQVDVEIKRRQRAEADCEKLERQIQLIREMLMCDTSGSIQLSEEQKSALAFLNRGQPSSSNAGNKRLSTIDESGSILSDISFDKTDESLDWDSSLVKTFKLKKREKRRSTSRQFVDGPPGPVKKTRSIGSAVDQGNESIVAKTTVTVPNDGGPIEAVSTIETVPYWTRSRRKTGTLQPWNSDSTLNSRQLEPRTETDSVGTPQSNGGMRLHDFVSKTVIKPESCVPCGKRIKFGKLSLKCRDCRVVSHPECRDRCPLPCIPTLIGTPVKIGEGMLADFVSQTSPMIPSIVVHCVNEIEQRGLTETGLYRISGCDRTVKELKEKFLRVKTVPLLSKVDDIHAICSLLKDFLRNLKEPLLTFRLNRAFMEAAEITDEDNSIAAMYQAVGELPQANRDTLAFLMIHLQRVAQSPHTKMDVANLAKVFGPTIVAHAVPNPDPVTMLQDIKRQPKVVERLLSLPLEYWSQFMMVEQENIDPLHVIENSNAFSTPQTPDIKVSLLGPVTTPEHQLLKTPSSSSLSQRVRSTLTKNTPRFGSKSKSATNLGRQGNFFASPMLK
With `CSc1nnc(-c2ccc(S(=O)(=O)N3CCCCC3)cc2)o1`, the inhibition is 1%. With `CCC(C)c1ccccc1NC(=O)C(C)OC(=O)c1ccco1` (configuration not stated), the inhibition is 1.05%. Take `O=c1c(Cc2c(F)cccc2Cl)c(O)ccn1CC1CCCO1` (configuration not stated): the inhibition is -2.7%. The figure for `CCOC(=O)CCc1c(C)nc2cc(-c3ccc(Cl)cc3)[nH]n2c1=O` is -6.3%; for `O=C(CCNC(=O)c1ccco1)Nc1ccc(SC(F)F)cc1` it is -1.92%; for `COc1ccc(N2CCN(C(=O)CSc3nnnn3C3CC3)CC2)cc1` it is 16.6%. For `COc1ccc(N2CCN(C(=O)CSc3nnc(C4CC4)n3C3CC3)CC2)cc1`, the inhibition was 24.3%.

For the molecule `Cc1nnc(SCC(=O)N2CCN(c3ccccc3)CC2)n1C1CC1`, the inhibition is 5.61%. Turning to `O=C(CSc1nnnn1C1CC1)N1CCN(c2cccc(Cl)c2)CC1`, the inhibition is 6.11%.

On to `C[C@@H]1[C@H]2CCCC[C@H]2CN(C(=O)OC(C)(C)C)[C@@H]1CC(=O)c1ccccc1`, for which the inhibition was 12.5%. For `COc1ccc(CN2CCS(=O)(=O)CC2)cc1OC`, the inhibition was -1.72%. Under `CCOC(=O)C1CCCN(S(=O)(=O)c2ccc(Cl)nc2)C1` (configuration not stated) stands 0.62%; under `CCC(=O)c1ccccc1OCCN1C(=O)NC(C)(C)C1=O`, 3.57%.

For `Fc1ccccc1CNCc1ccc2c(c1)OCO2`, the inhibition is 6.19%. For the molecule `Cc1ccc(CNCc2ccccc2Cl)cc1`, the inhibition was 3.27%.

`Cc1ccccc1CNCc1ccc2c(c1)OCO2`: the inhibition was 25.3%. Under `Clc1ccccc1CNCc1ccncc1` stands -5.2%.

In the case of `CC1=C(C(=O)NC(C)CCc2ccccc2)C2(CCC(C)CC2)OC1=O` (configuration not stated), the inhibition was 9.85%.

Take `O=C(C[n+]1cccc(/C=N/O)c1)N(Cc1ccccc1)Cc1ccccc1`: the inhibition was 2.39%. As for `COc1ccc(CCNC(=O)CSc2n[nH]c(N)n2)cc1`, the inhibition is 9.27%. On to `Cc1csc(=O)n1CCC(=O)OCC(=O)Nc1ccc(S(N)(=O)=O)cc1`, for which the inhibition was 6.26%. The figure for `O=C(CCN1C(=O)[C@@H]2Cc3ccccc3CN2C1=O)NCc1ccccc1Cl` is 13.7%; for `CCOc1ccc(S(=O)(=O)N2CCCC(C(=O)Nc3ccccc3)C2)cc1` (configuration not stated) it is 4.61%; for `COc1cc(CC(=O)OCC(=O)Nc2ccc3c(c2)OCO3)cc(OC)c1OC` it is 12.4%. For `CCN(c1ccc(NC(=O)COC(=O)CCc2cc(OC)c(OC)c(OC)c2)cc1)C(C)C`, the inhibition was 14.8%.

For the molecule `CCN(CC)S(=O)(=O)c1ccc(NC(=O)COC(=O)CCc2cc(OC)c(OC)c(OC)c2)cc1`, the inhibition is 1.83%.

With `COc1ccccc1/C=C(/C(=O)OCC(=O)Nc1ccccc1C)c1ccccc1`, the inhibition was 8.5%.

Consider `COc1cc(CC(=O)OCC(=O)Nc2ccc([N+](=O)[O-])cc2)cc(OC)c1OC`, for which the inhibition is 13.3%. Take `CCc1ccc(NC(=O)COC(=O)/C(=C/c2ccccc2OC)c2ccccc2)cc1`: the inhibition was -0.32%. Regarding `COc1ccc(NC(C)=O)cc1C`, the inhibition is 16.4%. For `COCc1cc(C)n(CC(=O)Nc2ccc(N3CCOCC3)cc2)c(=O)c1C#N`, the inhibition was 1.03%. On to `Nc1c(C(=O)c2cccs2)oc2ccccc12`, for which the inhibition is 6.17%. The figure for `Cc1ccc(C(=O)OCc2nnc(-c3ccccc3)o2)o1` is 6.62%; for `O=c1c2ccccc2[nH]c(=S)n1CCCN1CCOCC1` it is 4.66%; for `COCCCn1c(=S)[nH]c2c(sc3ccccc32)c1=O` it is 21%. For `CCN(CC)S(=O)(=O)c1cc(C(=O)OCC(=O)Nc2ccc(-c3nc4ccc(C)cc4s3)cc2)ccc1F`, the inhibition was 4.33%. As for `COc1ccc2c(c1)-c1nc(NC(=O)c3cccs3)sc1CC2`, the inhibition was 8.83%. As to `CC(=O)Nc1nc2c(s1)CCc1ccccc1-2`, the inhibition was 8.9%. `COc1ccc2c(c1)-c1nc(NC(=O)c3ccco3)sc1CC2`: the inhibition was 8.71%. For `Nc1nc2c(s1)COc1ccccc1-2`, the inhibition was 4.85%. Consider `CCc1ccc(N2CCN(C(=O)N3CCOCC3)CC2)cc1`, for which the inhibition is 7.01%. In the case of `CCC(=O)N1CCN(c2ccc(NC(=O)COc3ccc(CC)cc3)cc2)CC1`, the inhibition is 3.4%. Under `c1cc(CNc2ccc(N3CCOCC3)cc2)ccn1` stands 13.9%; under `Cc1ccc(CNc2ccc(N3CCOCC3)c(C(=O)O)c2)s1`, 6.12%; under `CC(=O)N1CCN(c2ccc(NC(=O)c3ccc(Cl)cc3)cc2)CC1`, 4.31%. `O=S(=O)(c1ccc(NCc2ccccc2)cc1)N1CCOCC1`: the inhibition is 5.28%.

For `CC(=O)N1CCN(c2ccc(NCc3ccc(C)s3)cc2)CC1`, the inhibition was 30.4%.

On to `CC(=O)c1ccc(N2CCN(C(=O)Nc3ccc(C(C)C)cc3)CC2)cc1`, for which the inhibition is 6.75%.

In the case of `Cc1cc(=O)[nH]c(NN=C2C3CC4CC(C3)CC2C4)n1`, the inhibition was -3.7%. Consider `CS(=O)(=O)NNC(=O)C1Cc2c(ccc3ccccc23)O1` (configuration not stated), for which the inhibition is 8.23%.

Consider `CC1CCCC(C)N1CCNC(=O)Nc1ccc(Cl)cc1` (configuration not stated), for which the inhibition was 6.73%. As to `COc1ccc(NC(=O)C2CCN(C(=O)[C@@H]3Cc4ccccc4CN3)CC2)cc1`, the inhibition was -3.28%. `O=C(OCc1ccccc1)/C(=C/c1cccc2ccccc12)NC(=O)c1ccccc1`: the inhibition was 4.32%. Under `N#CC1=C(c2ccc(-c3ccccc3)cc2)COC1=O` stands 7.38%; under `CC(=O)N1CCN(c2ccc(NC(=O)c3ccc(F)cc3)cc2)CC1`, 13.2%. On to `CC(C)c1ccc(C(=O)Nc2ccc(N3CCOCC3)cc2)cc1`, for which the inhibition is 7.63%. Under `CC(=O)N1CCN(c2ccc(NC(=O)c3ccccc3)cc2)CC1` stands 11.9%.

As for `CCc1ccc(NC2CC(=O)N(c3ccc(OC)cc3OC)C2=O)cc1` (configuration not stated), the inhibition was 4.67%. The figure for `CC(=O)N1CCN(c2ccc(NC(=O)C(c3ccccc3)c3ccccc3)cc2)CC1` is 3.06%.

Consider `COc1cccc(N2C(=O)CC(Nc3ccc(N4CCOCC4)cc3)C2=O)c1` (configuration not stated), for which the inhibition was 20.1%. For the molecule `CCc1ccc(NC(=O)N2CCN(c3ccc(F)cc3)CC2)cc1`, the inhibition was 2.99%. The figure for `CC(C)c1ccc(S(=O)(=O)Nc2ccc(N3CCOCC3)cc2)cc1` is 8.59%.
